The results in this text go back to the supplement of paper PMC11172423.

Molecules are shown by their SMILES. Values without a mark were called inactive.

This test concerns Falciformispora senegalensis CBS197.79. Nature of the test: growth relative to untreated control; higher = less inhibition, active = 20 or less. The note with it: 100 µM. The essentials:
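In 96-well plates, suspended hyphal fragments of M. mycetomatis MM55 or F. senegalensis CBS197.79 were exposed to compound at 100 or 25 µM for 7 days at 37 °C. The suspension medium was colourless RPMI 1640 with L-glutamine and MOPS, adjusted to 68–72% transmission at 660 nm. Viability was measured with MTS (2 h, 490 nm) or resazurin (600 nm). Growth means metabolic activity compared with the untreated growth control after blank correction of both with medium plus dye.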
`CNC(=O)c1cc(-c2n[nH]c3ccc(-c4nc(C5CCCN5)n[nH]4)cc23)ccc1F` (stereo unspecified): the growth was 106%. In the case of `CO[C@H]1C[C@@H]2CC[C@@H](C)[C@@](O)(O2)C(=O)C(=O)N2CCCC[C@H]2C(=O)O[C@H]([C@H](C)C[C@@H]2CC[C@@H](O)[C@H](OC)C2)CC(=O)[C@H](C)/C=C(\C)[C@@H](O)[C@@H](OC)C(=O)[C@H](C)C[C@H](C)/C=C/C=C/C=C/1C`, the growth is 105%. The figure for `CC(C)Nc1ncc2nc(Nc3cc(Cl)cc(C(F)(F)F)c3)n(C3CCNCC3)c2n1` is 69.2%.

`OCCN1CCc2nc(NCc3ccc(F)cc3F)nc(NC34CC(C3)C4)c2CC1`: the growth is 19.8% (active). As for `Cc1c2c(n3c(nc4ccccc43)c1C#N)N(CCN(C)C)CC2`, the growth was 88.2%.

As for `Oc1nc2ccccc2n1C1CCN(CCCC(c2ccc(F)cc2)c2ccc(F)cc2)CC1`, the growth is 100%. As to `CO[C@H]1C[C@H](O[C@@H]2/C(C)=C/C[C@@H]3C[C@@H](C[C@]4(CC[C@H](C)[C@@H](C5CCCCC5)O4)O3)OC(=O)[C@@H]3C=C(C)/C(=N/O)[C@H]4OC/C(=C\C=C\[C@@H]2C)[C@]43O)O[C@@H](C)[C@@H]1O`, the growth is 89.3%.

In the case of `COC(=O)N[C@H](C(=O)N[C@@H](Cc1ccccc1)[C@@H](O)CN(Cc1ccc(-c2ccccn2)cc1)NC(=O)[C@@H](NC(=O)OC)C(C)(C)C)C(C)(C)C`, the growth is 108%.

With `O[C@@H](c1cc(C(F)(F)F)nc2c(C(F)(F)F)cccc12)[C@H]1CCCCN1`, the growth is 14.8% (active). For `CCCCN(CCCC)CC(O)c1cc(Cl)cc2c1-c1ccc(Cl)cc1/C2=C/c1ccc(Cl)cc1` (stereo unspecified), the growth was 96.3%. Turning to `CN(C)CCCN1c2ccccc2Sc2ccc(Cl)cc21`, the growth is 7.45% (active). On to `CC(=O)Nc1ccc(NC(=O)c2cc(-c3ccc(C)cc3O)n[nH]2)cc1`, for which the growth was 82.2%. For the compound `c1cc(N2CCC(CN3CCOCC3)CC2)c2sccc2n1`, the growth is 32.1%.

Regarding `CS(=O)(=O)NC1CCN(C(=O)c2ccc(Nc3nccc(-c4cc(Cl)cc(C(F)(F)F)c4)n3)cc2)C1` (stereo unspecified), the growth is 82.5%. The result for `CCN(CC)C(=O)/C(C#N)=C/c1cc(O)c(O)c([N+](=O)[O-])c1` reads 99.4%; that for `c1ccc(Nc2cc(Nc3cc(-c4ccccc4)[nH]n3)nc3ccnn23)cc1`, 59.7%. As for `CS(=O)(=O)N1CCC(NC(=O)c2cc3ccc(C(F)(F)F)cc3[nH]2)CC1`, the growth is 84.8%. On to `CCC(CC)COC(=O)[C@H](C)NP(=O)(OC[C@H]1O[C@@](C#N)(c2ccc3c(N)ncnn23)[C@H](O)[C@@H]1O)Oc1ccccc1` (stereo partly specified), for which the growth is 96.3%. With `Clc1ccc2ncc(-c3cccc(NC4CCNC4)n3)n2c1` (stereo unspecified), the growth is 83.1%.

In the case of `CCCCc1nc(Cl)c(CO)n1Cc1ccc(-c2ccccc2-c2nn[nH]n2)cc1`, the growth was 105%. As to `Cc1ccc(-c2cc(C(F)(F)F)nn2-c2ccc(S(N)(=O)=O)cc2)cc1`, the growth is 9.81% (active). In the case of `COc1ccc2c(O[C@@H]3C[C@H]4C(=O)N[C@]5(C(=O)NS(=O)(=O)C6CC6)C[C@H]5/C=C\CCCCN(C)C(=O)[C@@H]4C3)cc(-c3nc(C(C)C)cs3)nc2c1C`, the growth is 100%. The figure for `CN(C)CCCN1C(=O)c2[nH]nc(-c3ccc(Cl)cc3O)c2C1c1ccc(Cl)cc1` (stereo unspecified) is 25.4%; for `Cc1cc(C)c2cc(C(=O)N[C@@H](C)c3ccccc3)[nH]c2c1` it is 87.5%.

For the compound `CC(C)(C)c1nn(-c2ccc(Cl)cc2)c2[nH]c(=O)c(CNCc3ccc4c(c3)OCO4)cc12`, the growth was 66.3%. `Cc1noc(C2CN(C(=O)c3ccc(Nc4nccc(-c5ccc(Cl)cc5)n4)cc3)C2)n1`: the growth was 99.2%. As to `CC(C)CN(C[C@@H](O)[C@H](Cc1ccccc1)NC(=O)O[C@H]1CO[C@H]2OCC[C@H]21)S(=O)(=O)c1ccc(N)cc1`, the growth is 101%. The result for `CCOc1ccccc1NC(=O)Cn1c(=O)n(Cc2ccccc2)c(=O)c2c(C)c(C(=O)N(C)C)sc21` reads 108%; that for `C[C@H](CS)C(=O)N1CCC[C@H]1C(=O)O`, 91.7%; that for `COc1ccc(-c2nc3c(NCc4ccccc4)nccc3[nH]2)c(OC)c1`, 26.6%. The figure for `COc1ccc(CCNc2nccc(-c3cc(Cl)cc(C(F)(F)F)c3)n2)cc1` is 94.6%.
